Experimental findings from PubChem BioAssay (Tox21) are described below.

Test [1] addresses Progesterone receptor (Homo sapiens) (UniProt P06401). In words: qHTS assay to identify small molecule agonists of the progesterone receptor (PR) signaling pathway (AID 1346784; calls by dose curve; further: on the % scale 0 is the no-effect control and ±100 the full control effect; nearly all actives have a fitted effect of over 30% in size). The procedure, abridged: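 PR-UAS-bla HEK 293T cells (beta-lactamase reporter under UAS) in 2% charcoal-stripped FBS, dosed with 23 nL compound after 6 hr, incubated 16hr at 37C. LiveBLAzer B/G FRET substrate added, fluorescence read after 2 hours.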
On the technique in general: qHTS replaces the single test concentration by a dilution series.

Test [2] shares this target. In words: qHTS assay to identify small molecule antagonists of the progesterone receptor (PR) signaling pathway (AID 1346795; active means well fitted inhibition curve with a large enough effect in the signal ratio in the repeat runs, not every such curve was filed as active; the % refers to the signal ratio; further: on the % scale 0 is the no-effect control and ±100 the full control effect). The procedure, abridged: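 PR-UAS-bla HEK293T cells with beta-lactamase reporter under UAS control, in 2% charcoal-stripped FBS, treated with compounds plus 1 nM promegestone (R5020, final) for 16 hr at 37C. Read-out: FRET beta-lactamase substrate fluorescence after 2 hr at room temperature.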

Test [3] is described as follows: qHTS assay to identify small molecule agonists of the progesterone receptor (PR) signaling pathway - cell viability counter screen (AID 1346799; calls by dose curve; further: nearly all actives have a fitted effect of over 45% in size; further: potency means the concentration at half of the fitted maximal effect). The gist of the method: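 Counter screen in the PR-UAS-bla HEK293T wells (2% charcoal-stripped FBS, 16 h compound exposure at 37 C) after the bla read. CellTiter-Glo added, 30 min at room temperature, luminescence read as cell viability.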

Test [4] in a line: qHTS assay to identify small molecule antagonists of the TGF-beta/Smad signaling pathway - cell viability counter screen (AID 1346824). Further: on the % scale 0 is the no-effect control and ±100 the full control effect; nearly all actives have a fitted effect of over 50% in size. The gist of the method: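 SBE-bla HEK 293T cells, incubated overnight, then compound plus 0.25 ng/mL TGF-beta1 (stock added) for 5 hr at 37 C. Viability was read in the same wells by CellTiter-Glo luminescence after 30 min at room temperature.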

Test [5] is described as follows: qHTS assay to identify small molecule agonists of the TGF-beta/Smad signaling pathway - cell viability counter screen (AID 1346829). Further: top concentration of the series differs between compounds; on the % scale 0 is the no-effect control and ±100 the full control effect; nearly all actives have a fitted effect of over 45% in size. The gist of the method: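 HEK 293T SBE-bla line, 5 hr compound exposure at 37 C, multiplexed CellTiter-Glo viability read by luminescence.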
Test [6] can be described thus: qHTS assay to identify small molecule agonists of the TGF-beta/Smad signaling pathway (AID 1346859; active means well fitted activation curve with a large enough effect in the signal ratio in the repeat runs, not every such curve was filed as active; the % refers to the signal ratio; further: series mostly up to about 77 µM; on the % scale 0 is the no-effect control and ±100 the full control effect). The gist of the method: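 SBE-bla HEK293T cells plated overnight, then compound exposure for 5 h at 37 C. Beta-lactamase reporter read with LiveBLAzer B/G FRET substrate after 2 h at room temperature, fluorescence at 405 nm excitation, 460/530 nm emission.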
The target of test [7] is Thyrotropin-releasing hormone receptor (Homo sapiens) (UniProt P34981). The test is described as follows: qHTS assay to identify small molecule antagonists of the thyrotropin-releasing hormone receptor (TRHR) signaling pathway (AID 1346877; active means well fitted inhibition curve with a large enough effect in the repeat runs, not every such curve was filed as active; further: series mostly up to about 51 µM; on the % scale 0 is the no-effect control and ±100 the full control effect). The procedure, abridged: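 Overnight-plated (18 h, 37 °C) HEK293 cells expressing TRHR were dye-loaded 2 h, treated with compound, then stimulated with TRH at 1 nM final. Fluorescence intensity was captured every second for 3 min.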
Sequence of Thyrotropin-releasing hormone receptor (Homo sapiens) (P34981 whole entry, looked up): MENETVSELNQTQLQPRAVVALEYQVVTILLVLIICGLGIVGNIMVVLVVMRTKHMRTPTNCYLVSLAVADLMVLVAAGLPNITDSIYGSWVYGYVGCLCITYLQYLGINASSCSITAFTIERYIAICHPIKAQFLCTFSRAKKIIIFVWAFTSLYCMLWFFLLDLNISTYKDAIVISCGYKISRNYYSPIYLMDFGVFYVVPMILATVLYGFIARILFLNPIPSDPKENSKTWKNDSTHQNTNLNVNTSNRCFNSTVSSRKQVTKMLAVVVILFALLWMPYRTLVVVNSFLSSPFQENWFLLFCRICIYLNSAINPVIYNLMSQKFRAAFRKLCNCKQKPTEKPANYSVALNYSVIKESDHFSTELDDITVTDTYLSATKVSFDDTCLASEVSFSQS

Test [8] shares this target. In words: qHTS assay to identify small molecule agonists of the thyrotropin-releasing hormone receptor (TRHR) signaling pathway (AID 1346891; calls by dose curve; further: series mostly up to about 58 µM; on the % scale 0 is the no-effect control and ±100 the full control effect). The procedure, abridged: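 HEK293 cells expressing TRHR plated 18 h at 37 C/5% CO2, calcium dye-loaded 2 h at 37 C, then compound added (agonist mode); kinetic calcium fluorescence read 3 min at 1 s intervals; 15 concentrations in triplicate.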

Test [9] can be described thus: Human pregnane X receptor (PXR) small molecule agonists, qHTS cell viability counter screen (AID 1346977). Further: nearly all actives have a fitted effect of over 50% in size. Further: potency means the concentration at half of the fitted maximal effect. The procedure, abridged:
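PXR-Luc HepG2 cells (2,000/well, 5% charcoal-stripped FBS) preincubated 5 hr, then exposed to compounds 24 hr at 37 C. Viability read in the same wells by CellTiter-Fluor fluorescence, reagent added at 23 hr, 1 hr incubation.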

The nature of test [10]: Caspase-3/7 induction in HepG2 cells by small molecules, qHTS assay (AID 1346978). Further: on the % scale 0 is the no-effect control and ±100 the full control effect; nearly all actives have a fitted effect of over 15% in size. The procedure, abridged:
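Wild-type HepG2 cells, 2,000/well, settled 5 hr at 37 C and 5% CO2, then compound-treated for 17 hr; caspase-3/7 activity read by luminescent Caspase-Glo 3/7 after 30 min at room temperature.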

Test [11] in a line: Caspase-3/7 induction in CHO-K1 cells by small molecules, qHTS cell viability counter screen (AID 1346979). Further: nearly all actives have a fitted effect of over 35% in size. Further: potency means the concentration at half of the fitted maximal effect. The gist of the method: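 Wild-type CHO-K1 cells (1,500/well) treated with compound after 5 h plating; after 16 h at 37C, viability read as CellTiter-Fluor fluorescence following 1 h reagent incubation, in the same wells as the caspase read.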
Test [12] is described as follows: Caspase-3/7 induction in CHO-K1 cells by small molecules, qHTS assay (AID 1346980). Further: on the % scale 0 is the no-effect control and ±100 the full control effect; nearly all actives have a fitted effect of over 15% in size. The gist of the method:
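Wild-type CHO-K1 cells exposed to compounds for 17hr at 37 C, 5% CO2. Caspase-3/7 activity then measured by Caspase-Glo 3/7 luminescence after 30min at room temperature.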

Test [13] can be described thus: Caspase-3/7 induction in HepG2 cells by small molecules, qHTS cell viability counter screen (AID 1346981). Further: nearly all actives have a fitted effect of over 30% in size. Further: potency means the concentration at half of the fitted maximal effect. The procedure, abridged:
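Treatment of HepG2 cells with DMSO-delivered compounds ran 16 hr at 37 C following a 5-hr pre-incubation of 2,000 cells/well. CellTiter-Fluor fluorescence, read after 1 hr, served as the viability measure in a qHTS format.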

Test [14] deals with Acetylcholinesterase (Homo sapiens) (UniProt P22303). The test is described as follows: Acetylcholinesterase (AChE) small molecule antagonists: colormetric cell-based qHTS assay (AID 1347395; calls by dose curve; further: on the % scale 0 is the no-effect control and ±100 the full control effect; nearly all actives have a fitted effect of over 30% in size). The gist of the method: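 SH-SY5Y cells attached overnight, exposed to compound 30 min at 37 C, then given DTNB/acetylthiocholine; after 90 min at 37 C, colorimetric thiocholine read gives cellular AChE activity.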
Sequence of Acetylcholinesterase (Homo sapiens) (P22303 whole entry, looked up): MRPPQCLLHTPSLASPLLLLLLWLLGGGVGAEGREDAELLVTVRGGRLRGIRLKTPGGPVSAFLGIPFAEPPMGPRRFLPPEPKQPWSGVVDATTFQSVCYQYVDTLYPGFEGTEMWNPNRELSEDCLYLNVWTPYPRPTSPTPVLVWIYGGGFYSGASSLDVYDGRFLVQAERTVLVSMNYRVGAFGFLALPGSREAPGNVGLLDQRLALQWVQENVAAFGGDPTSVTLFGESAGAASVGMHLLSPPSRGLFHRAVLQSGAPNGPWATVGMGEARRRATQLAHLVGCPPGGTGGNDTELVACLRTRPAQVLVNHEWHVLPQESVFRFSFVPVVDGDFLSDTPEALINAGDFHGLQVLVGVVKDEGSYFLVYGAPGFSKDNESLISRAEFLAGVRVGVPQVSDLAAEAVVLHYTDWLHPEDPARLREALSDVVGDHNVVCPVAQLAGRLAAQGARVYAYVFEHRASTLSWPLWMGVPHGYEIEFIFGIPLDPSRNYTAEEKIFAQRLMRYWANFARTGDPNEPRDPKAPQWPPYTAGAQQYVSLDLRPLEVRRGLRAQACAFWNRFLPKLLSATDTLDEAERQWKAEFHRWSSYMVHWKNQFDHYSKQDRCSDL

Test [15] is described as follows: qHTS assay to identify small molecule antagonists of the progesterone receptor (PR) signaling pathway - cell viability counter screen (AID 1346798). Further: series mostly up to about 92 µM; on the % scale 0 is the no-effect control and ±100 the full control effect; nearly all actives have a fitted effect of over 50% in size. The gist of the method:
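PR-UAS-bla HEK293T cells, 3,000/well in 2% charcoal-stripped FBS medium, dosed with compounds plus R5020 agonist and incubated 16 h at 37C. Viability then measured in the same wells by CellTiter-Glo luminescence after 30 min at RT.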

Test [16] deals with Nuclear receptor subfamily 1 group I member 2 (Homo sapiens) (UniProt O75469). In words: Human pregnane X receptor (PXR) small molecule agonists, qHTS assay (AID 1346982). Further: nearly all actives have a fitted effect of over 35% in size. Further: potency means the concentration at half of the fitted maximal effect. The procedure, abridged: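 Stable HepG2 line reporting PXR-mediated CYP3A4 expression via luciferase. Treatment: 24 hr with compounds in DMSO at 37 C. Detection: ONE-Glo luminescence.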
Sequence of Nuclear receptor subfamily 1 group I member 2 (Homo sapiens) (O75469 whole entry, looked up): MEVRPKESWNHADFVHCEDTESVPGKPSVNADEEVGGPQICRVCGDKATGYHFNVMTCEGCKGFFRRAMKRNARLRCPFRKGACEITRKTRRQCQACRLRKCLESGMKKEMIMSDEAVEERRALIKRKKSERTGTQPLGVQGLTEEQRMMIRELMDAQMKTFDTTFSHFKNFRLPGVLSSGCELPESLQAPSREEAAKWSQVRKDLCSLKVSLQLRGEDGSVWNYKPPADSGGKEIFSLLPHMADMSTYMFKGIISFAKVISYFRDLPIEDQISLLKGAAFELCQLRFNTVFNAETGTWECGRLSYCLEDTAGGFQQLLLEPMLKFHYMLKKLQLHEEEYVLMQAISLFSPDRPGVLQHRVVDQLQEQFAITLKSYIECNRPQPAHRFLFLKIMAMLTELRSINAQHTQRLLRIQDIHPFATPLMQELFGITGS
Test [17] addresses Nuclear receptor subfamily 1 group I member 2 (Rattus norvegicus) (UniProt Q9R1A7). In words: Rat pregnane X receptor (rPXR) activation by small molecules, qHTS assay (AID 1346983). Further: on the % scale 0 is the no-effect control and ±100 the full control effect; nearly all actives have a fitted effect of over 20% in size. Conditions: rPXR luciferase reporter cells, One-Glo luminescence, 24 h; max activation: hits give high values. The gist of the method:
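Cell-based rPXR activation assay: rPXR cells, 2,000 per well, rested 5hr at 37 C, then exposed to compounds in DMSO for 24 hr at 37 C. Luciferase activity read by One-Glo luminescence after 30 min at room temperature.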

For test [18], the target named is Nuclear receptor subfamily 1 group I member 2 (Homo sapiens) (UniProt O75469). In words: CYP3A4 induction through human pregnane X receptor (PXR) by small molecules, qHTS assay (AID 1346984). Further: on the % scale 0 is the no-effect control and ±100 the full control effect; nearly all actives have a fitted effect of over 40% in size. The gist of the method: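 After 24 h at 37C with compound, DPX-2 cells (HepG2, co-transfected PXR response element and CYP3A4 promoter-luciferase) got 3uM final P450-Glo Luciferin-IPA for 3 h; One-Glo luminescence followed.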

Test [19] shares this target. The test is described as follows: Human pregnane X receptor (PXR) activation by small molecules, qHTS assay (AID 1346985). Further: potency means the concentration at half of the fitted maximal effect; nearly all actives have a fitted effect of over 40% in size. The gist of the method: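 DPX-2 cells (HepG2 co-transfected with a PXR response element and a CYP3A4-promoter luciferase construct) were seeded at 2,000 per well, rested 5 hr at 37C, then exposed to DMSO-dissolved compounds for 24 hr. Activation was read as luciferase luminescence.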

A number with no mark means an inactive call. Results filed as inconclusive are left out. Calls of active or inactive are those of the source. Unless noted, the call rests on the fitted dose curve; in most records, active means well fitted curve in the direction sought with a large enough effect in the repeat runs; inconclusive means weak or mixed curves; inactive means no such curve, though single readings can be large; an effect the other way counts as inactive or inconclusive.

Sequence of Progesterone receptor (Homo sapiens) (P06401 whole entry, looked up): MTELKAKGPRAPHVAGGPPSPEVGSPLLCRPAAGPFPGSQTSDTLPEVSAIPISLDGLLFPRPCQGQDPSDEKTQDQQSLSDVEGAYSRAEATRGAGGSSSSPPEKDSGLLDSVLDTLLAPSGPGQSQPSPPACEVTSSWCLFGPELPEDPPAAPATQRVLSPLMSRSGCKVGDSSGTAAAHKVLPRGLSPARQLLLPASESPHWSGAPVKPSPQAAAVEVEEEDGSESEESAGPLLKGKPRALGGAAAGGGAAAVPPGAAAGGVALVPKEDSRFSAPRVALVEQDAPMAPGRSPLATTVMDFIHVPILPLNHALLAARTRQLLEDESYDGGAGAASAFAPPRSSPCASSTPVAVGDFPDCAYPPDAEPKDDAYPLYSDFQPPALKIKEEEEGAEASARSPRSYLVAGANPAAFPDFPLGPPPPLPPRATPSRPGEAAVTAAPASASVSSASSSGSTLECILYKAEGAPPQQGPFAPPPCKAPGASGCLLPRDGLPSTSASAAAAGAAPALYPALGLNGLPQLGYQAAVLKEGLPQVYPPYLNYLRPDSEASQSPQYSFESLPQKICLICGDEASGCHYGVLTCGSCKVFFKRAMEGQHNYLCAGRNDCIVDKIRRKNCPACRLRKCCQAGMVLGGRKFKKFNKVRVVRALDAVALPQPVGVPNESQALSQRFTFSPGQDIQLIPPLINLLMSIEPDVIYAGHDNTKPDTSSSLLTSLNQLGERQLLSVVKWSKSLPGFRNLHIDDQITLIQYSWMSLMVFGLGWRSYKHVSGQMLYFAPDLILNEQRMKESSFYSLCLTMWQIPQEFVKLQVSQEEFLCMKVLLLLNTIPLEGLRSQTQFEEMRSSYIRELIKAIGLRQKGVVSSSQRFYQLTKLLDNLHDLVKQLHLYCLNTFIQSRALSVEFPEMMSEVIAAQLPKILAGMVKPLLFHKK
Sequence of Nuclear receptor subfamily 1 group I member 2 (Rattus norvegicus) (Q9R1A7 whole entry, looked up): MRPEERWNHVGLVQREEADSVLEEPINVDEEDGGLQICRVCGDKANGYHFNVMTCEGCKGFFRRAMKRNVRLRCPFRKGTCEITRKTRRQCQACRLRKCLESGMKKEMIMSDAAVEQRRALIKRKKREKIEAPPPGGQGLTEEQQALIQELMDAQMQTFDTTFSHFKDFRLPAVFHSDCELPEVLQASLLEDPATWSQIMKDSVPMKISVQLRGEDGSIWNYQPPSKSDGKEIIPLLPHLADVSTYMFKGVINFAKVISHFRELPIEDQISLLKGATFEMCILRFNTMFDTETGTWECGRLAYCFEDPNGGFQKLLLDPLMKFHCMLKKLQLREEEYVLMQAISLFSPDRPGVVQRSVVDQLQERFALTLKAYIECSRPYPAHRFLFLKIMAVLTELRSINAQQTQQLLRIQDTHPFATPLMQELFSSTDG

With `C=CC1CC=CCC1` (stereo unspecified), the Potency result in test [1], in test [2], in [3], in test [4], in [9] and in [10] was “inactive” throughout. Also, the Potency result in test [11], in [12], in [13] and in test [14] was “inactive” in each case. The outcome in test [5], in [6], in test [7] and in [8] was inactive.
Take `N#CC(Cl)(Cl)Cl`: the Potency result in test [15], in [3], in test [4], in test [9], in [10] and in [11] was “inactive” throughout. Besides, the Potency result in [13], in [16] and in test [14] was “inactive” each time. Moreover, the call in test [5] and in [6] was inactive.
For `CC(C)(C)C(=O)C(Oc1ccc(Cl)cc1)n1cncn1` (stereo unspecified), the Potency result in [1], in [4], in [9], in [10], in test [11] and in [13] was “inactive” in each case. Also, the Potency result in test [14] was “inactive”. The outcome in test [6], in test [7] and in test [8] was inactive.
Turning to `C[C@H]1CCC[C@H](O)CCCCCc2cc(O)cc(O)c2C(=O)O1`, the Potency entry in test [4], in [10], in test [12], in test [18] and in test [14] was “inactive” throughout. Moreover, the result in test [5], in test [6], in test [7] and in test [8] was inactive. Besides, the Potency in test [9] was 48.9 µM (active); in test [11] it was 61.6 µM (active); in [13], 54.9 µM (active); in test [16] it was 7.75 µM (active); in test [19], 12.6 µM (active). Also, the max activation in test [17] was -2.62%.
On to `CC(C)COP(=O)(OCC(C)C)OCC(C)C`, for which the Potency result in test [1], in [15], in test [3], in test [4], in [9] and in test [10] was “inactive” throughout. For the same molecule, the Potency result in test [11], in test [12], in [13] and in test [14] was “inactive” throughout. Moreover, the call in [5], in test [6] and in [7] was inactive.
As to `ClCCCN1CCN(c2cccc(Cl)c2)CC1`, the Potency entry in test [15], in test [4], in test [9], in test [10], in [11] and in test [12] was “inactive” in each case. Moreover, the Potency result in [13], in test [16] and in test [14] was “inactive” throughout. The Potency in test [3] was 1.19 µM (active). Besides, the molecule was classed as inactive in [5], in test [6], in [7] and in test [8].
`O=C(CCN1CC1)OCC(CO)(COC(=O)CCN1CC1)COC(=O)CCN1CC1`: the Potency result in test [1], in [15], in [3], in test [4], in test [9] and in test [10] was “inactive” in each case. The Potency result in test [11], in test [12], in [13], in [16] and in test [14] was “inactive” throughout. Besides, the call in test [5], in test [6], in [7] and in [8] was inactive.
Consider `CCCSP(=S)(OCC)Oc1ccc(Cl)cc1Cl` (stereo unspecified), for which the Potency entry in test [1], in test [15], in [4], in [9], in test [10] and in test [11] was “inactive” each time. Moreover, the Potency entry in test [12], in test [13] and in test [14] was “inactive” in each case. Besides, the molecule was called inactive in test [5], in test [6], in test [7] and in test [8]. In test [16], the Potency is 30.6 µM (active).
